The values that follow come from PubChem BioAssay.

The target of one assay is Albumin (Bos taurus) (UniProt P02769). Nature of the assay: bovine serum albumin binders on microarray, profiling panel, artefact control for SMM control protein annotation, biochemical, small-molecule microarray, Alexa647 label, 635/667 nm fluorescence (AID 1118).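 Further: score merges 667 nm emission intensity and signal-to-noise per printed compound spot.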 The settings on record: BSA-A647 binding, fluorescence 635 nm, higher = more signal.
Albumin (Bos taurus), sequence (P02769 whole entry, looked up): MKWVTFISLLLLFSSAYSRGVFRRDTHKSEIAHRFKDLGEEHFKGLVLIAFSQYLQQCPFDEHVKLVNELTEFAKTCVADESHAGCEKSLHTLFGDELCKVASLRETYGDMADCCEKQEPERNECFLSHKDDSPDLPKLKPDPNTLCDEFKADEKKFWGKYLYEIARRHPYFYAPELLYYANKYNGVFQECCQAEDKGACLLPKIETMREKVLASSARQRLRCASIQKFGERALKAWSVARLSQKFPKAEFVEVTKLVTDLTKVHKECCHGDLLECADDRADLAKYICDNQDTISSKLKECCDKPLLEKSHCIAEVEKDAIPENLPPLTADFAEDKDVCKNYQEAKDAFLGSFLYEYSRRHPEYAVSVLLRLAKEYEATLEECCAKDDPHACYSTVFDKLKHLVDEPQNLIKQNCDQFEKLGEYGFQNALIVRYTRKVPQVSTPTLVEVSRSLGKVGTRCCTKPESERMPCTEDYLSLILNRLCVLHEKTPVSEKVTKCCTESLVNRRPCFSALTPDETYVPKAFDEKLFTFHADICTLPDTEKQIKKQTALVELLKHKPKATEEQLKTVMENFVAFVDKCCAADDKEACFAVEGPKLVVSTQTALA
Assay [1] is described as follows: small-molecule microarray binders of probe aXIP, primary screen, biochemical, NeuroSMM set, 635/667 nm fluorescence (AID 1119).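 Further: probe is the protein aXip251-270 applied at 1 µg/mL to compound-printed slides; binding of probe to printed compounds measured as 667 nm fluorescence plus signal to noise.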 Conditions: higher = more signal, called active from +8 up or from −8 down.
Assay [2] can be described thus: small-molecule binders of probe aNOTCH3, primary screen, biochemical, small-molecule microarray, 635/667 nm fluorescence (AID 1120).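 Further: probe is a biotin-tagged antibody raised against NOTCH3 rather than NOTCH3 protein; score merges spot fluorescence near 667 nm with spot signal to noise.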 The settings on record: higher = more signal.
The nature of assay [3]: small-molecule binders of probe aNOTCH2, primary screen, biochemical, small-molecule microarray, 635/667 nm fluorescence (AID 1121).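 Further: score merges feature fluorescence read at 667 nm with its signal to noise.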 The settings on record: higher = more signal.
For assay [4], the target named is Carbonic anhydrase 2 (Homo sapiens) (UniProt P00918). Nature of the assay: CAII small-molecule binders, profiling panel, biochemical, small-molecule microarray, Alexa647-labelled CAII (AID 1122). Conditions: CAII-A647 binding fluorescence, higher = more signal.
Assay [5] is described as follows: COS7 lysate on small-molecule microarray, probe aHis, 635 nm (AID 1123).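 Further: z-score combines 667nm fluorescence intensity with signal-to-noise per printed compound spot.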 The settings on record: COS7 cell lysate, fluorescence, higher = more signal.
The nature of assay [6]: compound binding in COS7 lysate, probe aLAP1, primary screen, cell lysate, small-molecule microarray (AID 1124).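 Further: lysate comes from COS7 cells expressing LAP1 and is applied at 0.3 µg/mL; score merges spot fluorescence near 667 nm with signal-to-noise over triplicate slides.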 The settings on record: probe aLAP1, fluorescence, higher = more signal.
A further assay has as its system Sam68 (KHDRBS1). Nature of the assay: Sam68 small-molecule binders, primary screen, biochemical, small-molecule microarray, 635 nm fluorescence (AID 1125).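 Further: score merges 667 nm channel intensity with signal to noise over triplicate slides.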 Conditions: small-molecule microarray binding, higher = more signal.
Assay [7] concerns Chordin-like protein 2 (CHRDL2). The assay is described as follows: CHRDL2 small-molecule binders, primary screen, biochemical, small-molecule microarray, 635 nm fluorescence (AID 1126).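 Further: printed compound slides probed with Chrdl2 protein at 4 µg/mL for 1 h at 4 C; score merges 667 nm emission intensity with signal to noise over three replicate slides.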 The settings on record: small-molecule microarray binding, fluorescence 635 nm; higher = more signal.
In assay [8] the target is Concanavalin-A (Canavalia ensiformis) (UniProt P02866). Nature of the assay: ConA small-molecule binders, primary screen, artefact control for SMM control protein annotation, biochemical, small-molecule microarray, Alexa647 label, 635 nm (AID 1127).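 Further: z combines 667 nm emission intensity with signal-to-noise across three replicate slides.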 The settings on record: ConA-A647 binding fluorescence, higher = more signal.
Concanavalin-A (Canavalia ensiformis), sequence (P02866 whole entry, looked up): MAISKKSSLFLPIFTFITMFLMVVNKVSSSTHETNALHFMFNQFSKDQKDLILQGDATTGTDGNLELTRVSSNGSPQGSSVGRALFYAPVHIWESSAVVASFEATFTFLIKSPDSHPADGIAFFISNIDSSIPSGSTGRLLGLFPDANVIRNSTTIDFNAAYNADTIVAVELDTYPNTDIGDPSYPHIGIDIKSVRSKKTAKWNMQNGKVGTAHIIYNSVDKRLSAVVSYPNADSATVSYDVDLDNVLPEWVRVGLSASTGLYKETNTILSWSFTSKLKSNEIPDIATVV
The nature of assay [9]: anti-His antibody binders, primary screen, artefact control for SMM control protein annotation, biochemical, small-molecule microarray, 635 nm fluorescence (AID 1128).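 Further: score merges feature fluorescence with signal-to-noise for each printed compound spot.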 Conditions: anti-His Alexa647 antibody binding, higher = more signal.
Assay [10] concerns Human papillomavirus type 1a E7 protein (residues 1-88). The assay is described as follows: HPV1a E7 small-molecule binders, primary screen, biochemical, small-molecule microarray, residues 1-88, 635 nm (AID 1129). The settings on record: small-molecule microarray binding, fluorescence 635 nm; higher = more signal.
The target in assay [11] is Focal adhesion kinase 1 (Homo sapiens) (UniProt Q05397). The assay is described as follows: small-molecule microarray binders of FAK, primary screen, biochemical, 635/667 nm fluorescence, BSA, DTT (AID 1130).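 Further: composite of spot emission at 667 nm and signal to noise over triplicate slides.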 The settings on record: PTK2 binding, 635 nm fluorescence, higher = more signal.
Focal adhesion kinase 1 (Homo sapiens), sequence (Q05397 whole entry, looked up): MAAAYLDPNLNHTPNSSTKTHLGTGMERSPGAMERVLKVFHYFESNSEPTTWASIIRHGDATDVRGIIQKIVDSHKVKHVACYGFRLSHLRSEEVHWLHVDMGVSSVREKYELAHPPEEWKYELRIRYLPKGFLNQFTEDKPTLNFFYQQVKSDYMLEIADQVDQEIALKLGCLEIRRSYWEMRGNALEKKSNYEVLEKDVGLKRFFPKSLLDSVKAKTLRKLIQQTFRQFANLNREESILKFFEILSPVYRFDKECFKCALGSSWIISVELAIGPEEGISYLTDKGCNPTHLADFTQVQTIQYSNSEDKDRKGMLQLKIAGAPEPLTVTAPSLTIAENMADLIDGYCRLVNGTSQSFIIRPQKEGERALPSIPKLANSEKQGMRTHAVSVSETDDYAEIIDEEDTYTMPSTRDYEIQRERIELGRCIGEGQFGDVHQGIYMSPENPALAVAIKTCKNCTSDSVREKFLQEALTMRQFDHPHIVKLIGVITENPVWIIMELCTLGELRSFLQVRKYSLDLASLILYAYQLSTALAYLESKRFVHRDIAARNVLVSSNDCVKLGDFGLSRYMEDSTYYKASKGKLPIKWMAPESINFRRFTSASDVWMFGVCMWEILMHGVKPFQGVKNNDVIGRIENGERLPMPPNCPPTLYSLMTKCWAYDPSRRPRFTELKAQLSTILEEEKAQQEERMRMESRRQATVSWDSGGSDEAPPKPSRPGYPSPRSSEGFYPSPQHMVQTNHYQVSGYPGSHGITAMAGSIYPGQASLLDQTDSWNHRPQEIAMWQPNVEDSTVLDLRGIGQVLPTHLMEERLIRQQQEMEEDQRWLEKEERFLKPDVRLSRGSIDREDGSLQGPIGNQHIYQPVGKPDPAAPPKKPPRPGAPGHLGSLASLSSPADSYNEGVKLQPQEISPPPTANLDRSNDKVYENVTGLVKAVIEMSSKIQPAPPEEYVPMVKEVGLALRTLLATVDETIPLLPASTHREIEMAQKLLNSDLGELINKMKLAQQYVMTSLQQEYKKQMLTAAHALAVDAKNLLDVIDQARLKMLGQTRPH
Assay [12] has as its system Fibrinogen (Alexa647-labelled). The assay is described as follows: fibrinogen binders on compound microarrays, profiling panel, artefact control for SMM control-protein annotation, biochemical, small-molecule microarray, 635/667 nm fluorescence (AID 1131).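 Further: z-score merges 667 nm fluorescence with per-spot signal-to-noise over triplicate slides.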 Conditions: fibrinogen-A647 binding fluorescence, higher = more signal.
Assay [13] concerns the target Follistatin (Homo sapiens) (UniProt P19883). The assay is described as follows: follistatin binders on small-molecule microarrays, primary screen, biochemical, small-molecule microarray, 635/667 nm fluorescence (AID 1132). Conditions: FST binding, 635 nm fluorescence, higher = more signal.
Assay [14] has as its target Fibroblast growth factor 2 (Homo sapiens) (UniProt P09038). The assay is described as follows: FGF2 binders on small-molecule microarrays, primary screen, biochemical, small-molecule microarray, 635/667 nm fluorescence (AID 1133). The settings on record: small-molecule microarray binding, FGF2, fluorescence 635/667; higher = more signal.
Assay [15] in a line: mitochondrial membrane potential change in A549 cells, profiling panel, cell-based, JC-1 fluorescence, basal, 24 h, 100 nL (AID 1138).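 Further: A549 lung adenocarcinoma cells under basal conditions with no added stimulus; test concentration not given here.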 The settings on record: higher = more signal.
For another assay, the system named is Lefty1. Nature of the assay: Lefty1 binders on small-molecule microarrays, primary screen, biochemical, small-molecule microarray, 635/667 nm fluorescence (AID 1139). The settings on record: small-molecule microarray binding, fluorescence 635/667; higher = more signal.
In assay [16] the test system is wheat germ agglutinin (Triticum aestivum), Alexa647-labelled. Nature of the assay: wheat germ agglutinin binders on compound microarrays, profiling panel, artefact control for SMM control-protein annotation, biochemical, small-molecule microarray, 635/667 nm fluorescence (AID 1140).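 Further: score merges 667 nm feature emission with signal to noise over triplicate slides.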 Conditions: WGA-A647 binding, 635 nm fluorescence, higher = more signal.
Assay [17] deals with Luciferin 4-monooxygenase (Photinus pyralis) (UniProt P08659). The assay is described as follows: firefly luciferase enzyme inhibitors, primary screen, biochemical, luminescence, purified enzyme, 2006 set (AID 1141).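 Further: cell-free assay with purified firefly luciferase at 100 ng per well in PBS; test concentration not given here.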 The settings on record: SteadyGlo luminescence, 30 min, higher = more signal, called active from +8 up or from −8 down.
Luciferin 4-monooxygenase (Photinus pyralis), sequence (P08659 whole entry, looked up): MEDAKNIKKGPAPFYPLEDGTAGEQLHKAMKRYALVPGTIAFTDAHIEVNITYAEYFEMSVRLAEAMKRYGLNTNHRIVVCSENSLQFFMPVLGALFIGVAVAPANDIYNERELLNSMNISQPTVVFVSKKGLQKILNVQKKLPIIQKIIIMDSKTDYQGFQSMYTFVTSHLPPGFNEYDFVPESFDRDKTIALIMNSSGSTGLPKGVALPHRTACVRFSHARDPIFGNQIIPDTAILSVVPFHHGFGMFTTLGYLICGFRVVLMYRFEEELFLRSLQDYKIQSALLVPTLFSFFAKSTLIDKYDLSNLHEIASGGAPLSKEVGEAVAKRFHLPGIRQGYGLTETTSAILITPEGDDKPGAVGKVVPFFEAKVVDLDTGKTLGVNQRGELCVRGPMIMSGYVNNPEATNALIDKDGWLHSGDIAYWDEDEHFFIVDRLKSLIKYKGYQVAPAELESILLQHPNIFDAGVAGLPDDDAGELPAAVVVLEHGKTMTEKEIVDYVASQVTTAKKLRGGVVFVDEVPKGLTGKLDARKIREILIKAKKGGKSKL

Activity calls are given as the source filed them.

Follistatin (Homo sapiens), sequence (P19883 whole entry, looked up): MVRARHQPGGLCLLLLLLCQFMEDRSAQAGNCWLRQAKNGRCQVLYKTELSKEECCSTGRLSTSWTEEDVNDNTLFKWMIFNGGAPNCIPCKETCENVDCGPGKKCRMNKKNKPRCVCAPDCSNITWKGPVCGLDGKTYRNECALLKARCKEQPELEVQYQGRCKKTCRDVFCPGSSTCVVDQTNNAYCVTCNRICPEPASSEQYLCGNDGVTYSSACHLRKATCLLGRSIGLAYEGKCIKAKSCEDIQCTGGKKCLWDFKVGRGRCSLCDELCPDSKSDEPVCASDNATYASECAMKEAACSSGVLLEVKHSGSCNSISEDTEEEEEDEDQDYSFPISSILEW
Fibroblast growth factor 2 (Homo sapiens), sequence (P09038 whole entry, looked up): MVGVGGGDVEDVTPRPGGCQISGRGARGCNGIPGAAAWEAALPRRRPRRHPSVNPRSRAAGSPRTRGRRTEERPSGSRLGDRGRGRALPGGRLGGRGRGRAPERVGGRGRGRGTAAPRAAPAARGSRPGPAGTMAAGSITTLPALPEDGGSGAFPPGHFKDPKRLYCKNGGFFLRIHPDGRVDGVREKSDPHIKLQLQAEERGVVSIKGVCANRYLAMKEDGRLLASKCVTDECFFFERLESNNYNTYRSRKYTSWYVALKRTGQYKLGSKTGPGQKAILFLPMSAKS

For the compound `COC(=O)[C@H](C)NC(=O)CCC1CC(OC(=O)NCCc2ccc(F)cc2)CC2(CCCC(COC(=O)NCCc3ccccc3OC)O2)O1` (stereo not given in full), the composite z-score is 0.335 in the assay with Albumin (Bos taurus); -0.0288 in assay [2]; -0.0061 in assay [3]; 0.244 in [4]; 1.25 in [5]; 0.0635 in assay [6]. For the same compound, the composite z-score in the assay with Sam68 (KHDRBS1) amounted to 1.29; in assay [7], 0.559; in assay [8] it was 0.924; in assay [9], 0.706; in assay [10], 1.12; in [11], 0.0694. In addition, the composite z-score stood at 0.733 in assay [12]; 1.18 in assay [13]; 0.591 in [14]; 0.554 with Lefty1; 0.432 in assay [16]. The composite Z-score in assay [1] was 0.353 (inactive). Moreover, the figures for the z-score in assay [15] and in assay [17] were 0.625 and 0.484 (inactive), respectively.
Consider `CCOC(=O)[C@H](CC(C)C)NC(=O)CCC1CC(OC(=O)NCc2ccc3c(c2)OCO3)CC2(CCCC(COC(=O)NCCc3ccccc3OC)O2)O1` (stereo not given in full), for which the composite z-score with Albumin (Bos taurus) was 0.31; in [2], -0.0328; in assay [3], -0.0633; in assay [4], 0.127; in assay [5] it was 0.754; in assay [6], 0.0278. The composite z-score in the assay with Sam68 (KHDRBS1) is 1.29; in assay [7], 0.663; in [8], 1.05; in assay [9] it was 0.746; in [10], 1.13; in assay [11], 0.283. Besides, the composite z-score in assay [12] came out at 0.669; in [13], 0.826; in assay [14] it was 1.15; in the assay on Lefty1 it was 0.787; in assay [16] it was 0.196. Further, in assay [1], the composite Z-score is 1.05 (inactive). For the same compound, the z-score was -0.717 in assay [15] and 0.867 (inactive) in assay [17].
In the case of `CC(C)=NO[C@@H](C)c1cn([C@H](CO)Cc2ccccc2)nn1`, the composite z-score in the assay with Albumin (Bos taurus) was 0.015; in assay [2] it was 0.145; in [3] it was -0.0375; in [4], 0.138; in assay [5], 0.398; in assay [6] it was 0.224. Besides, the composite z-score was 0.863 in the assay with Sam68 (KHDRBS1); 0.655 in assay [7]; 0.65 in assay [8]; 0.554 in assay [9]; 0.598 in assay [10]; -0.17 in [11]. Also, the composite z-score in assay [12] stood at 0.17; in assay [13], 0.238; in assay [14], 0.239; with Lefty1, 0.542; in assay [16] it was 0.237. Besides, in [1], the composite Z-score is 0.374 (inactive). The z-score in assay [15] was -0.0312; in assay [17], -2 (inactive).
As for `CC(C)C(=O)N[C@H]1CCCN1C(=O)C=Cc1ccccc1`, the composite z-score in the assay with Albumin (Bos taurus) stood at 0.564; in assay [2], 0.276; in assay [3], 0.0062; in assay [4], 0.267; in assay [5] it was 0.253; in [6], 0.0905. The composite z-score with Sam68 (KHDRBS1) stood at 0.752; in [7], 0.242; in assay [8] it was 0.163; in assay [9] it was 0.508; in assay [10], 0.899; in assay [11], 0.225. In addition, the composite z-score in [12] was -0.198; in assay [13] it was 0.438; in [14] it was 0.54; with Lefty1, 1.13; in [16], -0.441. In addition, the composite Z-score in assay [1] was -0.087 (inactive). Also, the z-score in [15] was -0.509; in [17] it was -0.0726 (inactive).
Take `COC(=O)C(C(=O)OC)C1CCCC(=O)C1` (stereo not given): the composite z-score with Albumin (Bos taurus) was -0.0912; in assay [2], -0.0391; in [3] it was -0.0694; in [4], 0.381; in assay [5] it was 0.214; in assay [6], -0.205. Also, the composite z-score is -0.0924 in the assay with Sam68 (KHDRBS1); 0.414 in assay [7]; 0.468 in assay [8]; 0.252 in assay [9]; 0.433 in assay [10]; 0.193 in assay [11]. Also, the composite z-score was 0.372 in assay [12]; 0.326 in assay [13]; 0.692 in [14]; 0.804 in the assay on Lefty1; 0.173 in assay [16]. Further, the composite Z-score in [1] was 0.499 (inactive). Further, the z-score is -1.13 in assay [15] and 0.138 (inactive) in assay [17].
